The record followed here is PubChem BioAssay AID1851 (National Center for Advancing Translational Sciences (NCATS), 2009).

Structures are written as SMILES. “And” between values parts separate entries of the source, which are not always exact repeats. Identical values can stand only once. The campaign covered roughly 16,000 compounds. About 5,800 (36%) were called active. Another 23% or so got no clear call; they are omitted. This is one part of the list. Unmarked numbers belong to inactive results. Calls come from the whole dose curve; as a rule, active = well fitted curve in the direction sought with a large enough effect; inconclusive = small, poorly fitted or top-dose-only effect, or effect the other way; inactive = no such curve, though single readings can be large or run the other way.

As usually defined, the AC50 is the midpoint of the concentration-response curve, whichever way the signal moves.
% is set by controls: 0 for no effect and ±100 for the full control effect.

This test deals with Cytochrome P450 2C19 (Homo sapiens) (UniProt P33261). The test can be described thus: Cytochrome panel assay with activity outcomes. The note with it: recombinant CYP, pro-luciferin dealkylation, luminescence, p450-cyp2c19; series mostly up to 57.1 µM; activity, negative = inhibition: at the top concentration.
Cytochrome P450 2C19 (Homo sapiens), sequence (P33261 whole entry, looked up): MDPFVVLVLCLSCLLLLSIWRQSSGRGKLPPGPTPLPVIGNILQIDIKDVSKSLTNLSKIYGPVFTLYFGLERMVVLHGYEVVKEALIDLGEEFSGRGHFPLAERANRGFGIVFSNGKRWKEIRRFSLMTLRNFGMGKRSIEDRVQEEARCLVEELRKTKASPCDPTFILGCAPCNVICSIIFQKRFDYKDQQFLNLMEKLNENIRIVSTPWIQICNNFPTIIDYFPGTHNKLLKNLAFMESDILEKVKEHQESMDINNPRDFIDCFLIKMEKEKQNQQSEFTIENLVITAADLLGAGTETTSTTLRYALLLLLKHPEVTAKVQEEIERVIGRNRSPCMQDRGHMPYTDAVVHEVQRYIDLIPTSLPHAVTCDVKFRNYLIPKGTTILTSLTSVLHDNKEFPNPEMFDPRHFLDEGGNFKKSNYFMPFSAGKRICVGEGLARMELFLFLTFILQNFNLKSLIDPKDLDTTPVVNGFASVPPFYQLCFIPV
With `C=C(C)[C@H]1CC[C@]2(CO)CC[C@]3(C)[C@@H](CC[C@H]4[C@@]5(C)CC[C@@H](O)C(C)(C)[C@@H]5CC[C@@]43C)[C@H]12`, the “activity, negative = inhibition” value was 33.7% [at 25.6 µM].
Regarding `COc1ccc(C2SCC(=O)Nc3c2c(C)nn3-c2ccccc2)cc1OC` (stereo unspecified), the AC50 is 10 µM (active).
Consider `COc1c2c(cc3c1OCO3)CCN(C)C2`, for which the “activity, negative = inhibition” value is -28.1% [at 25.6 µM].
Same read-out and setting: to `CO[C@H]1[C@H](O)[C@H](O[C@@H]2[C@H](Oc3cccc4c(O)c5c(=O)oc6ccc(C)c7c(=O)oc(c34)c5c67)O[C@@H](C)[C@H](O)[C@H]2O)O[C@@H](C)[C@@H]1O` belongs 22.4% [at 11.4 µM]; to `CN1CCN(c2ccc([N+](=O)[O-])c3[nH]o[n+](=O)c23)CC1`, -37.2% [at 11.4 µM].
For the compound `O=C(NCP(=O)(O)O)c1cccnc1`, the “activity, negative = inhibition” value is 26.5% [at 11.4 µM].
`COC1=C[C@H]2C3=C([C@H]2C1=O)[C@H](NC(C)=O)CCc1cc(OC)c(OC)c(OC)c13`: the AC50 result is “inactive”.
As for `COC(=O)[C@@]1(Cc2ccc(F)cc2)[C@H]2c3cc(C(=O)N(C)C)[nH]c3C[C@H]2CN1C(=O)c1ccccc1`, the AC50 was 20 µM (active).
With `CN(C)CCC(=O)[C@@]1(O)CC[C@H]2[C@H]3CC=C4C[C@@H](O)CC[C@]4(C)[C@H]3CC[C@]21C`, the activity, negative = inhibition is 13.6% [at 11.4 µM].
In the case of `C[C@]12CCC3c4ccc(OCC(=O)O)cc4CCC3C1CCC2=O` (stereo partly specified), the “activity, negative = inhibition” value is 29.2% [at 11.4 µM].
With `COc1ccc2c(c[n+](C)c3c4cc5c(cc4ccc23)OCO5)c1OC`, the AC50 is 10 µM (active).
On the same count and under the same terms, with `Fc1ccc(CCNCc2ccc(Cl)c(Cl)c2)cc1` the figure was 0.316 µM (active).
As for `CC(=O)Nc1ccccc1C(=O)OCc1ccc(C(=O)c2ccccc2)cc1`, the half-maximal activity concentration (AC50) was 3.55 µM (active).
With `NC(N)=NC(=O)c1nc(Cl)c(N)nc1N`, the activity, negative = inhibition is 23.9% [at 25.6 µM].
With `NC(=O)CN1CCCC1=O`, the AC50 entry was “inactive”.
Still for that read-out and setting: to `CC(C)[C@@]1(NC(=O)[C@@H]2C[C@H]3c4cccc5[nH]cc(c45)C[C@@H]3N(C)C2)O[C@@]2(O)[C@H]3CCCN3C(=O)[C@H](Cc3ccccc3)N2C1=O` belongs 3.98 µM (active) and 5.01 µM (active).
As to `N[C@@H](Cc1cc(Br)c(O)c(Br)c1)C(=O)O`, the activity, negative = inhibition was 11.6% [at 11.4 µM].
On to `CCOC(=O)[C@@H]1[C@@H]2c3ccccc3-c3ccccc3[C@H]2C[C@H]1O`, for which the AC50 was 2 µM (active).
Take `c1csc(CN2CCCC3(CCNCC3)C2)n1`: the “activity, negative = inhibition” value was -39.6%.
Regarding `CCOP(=O)(OCC)C(NC(C)=O)C(Cl)(Cl)Cl` (stereo unspecified), the “activity, negative = inhibition” value is -27%.
Take `COc1ccccc1CN1CC[C@@]2(CCCN(C(=O)Oc3ccccc3)C2)C1`: the “activity, negative = inhibition” value was -33.4%.
Same read-out and setting: with `CC(C)(C)NC[C@H](O)c1cc(Cl)c(N)c(Cl)c1` the figure was 29% [at 25.6 µM].
On the same count and under the same terms, with `c1ccc(N2CC[C@@]3(CCCNC3)C2)cc1` the figure was -44%; with `CC[C@]1(c2cccc(O)c2)CCCCN(C)C1`, 16.1% [at 25.6 µM].
Turning to `Nc1nc(N)c(Cn2ccnc2)c(=O)[nH]1`, the “activity, negative = inhibition” value is 32.7% [at 11.4 µM].
As to `CN(C)c1ccc(NC(=O)CN2C(=O)CN=C(c3ccccc3)c3ccccc32)cc1`, the half-maximal activity concentration (AC50) is 2.24 µM (active).
Take `CC(C)[C@]1(O)[C@@H](OC(=O)c2ccc[nH]2)[C@]2(O)[C@@]3(C)C[C@@]4(O)O[C@@]5([C@H](O)[C@@H](C)CC[C@]35O)[C@]2(O)[C@]41C`: the activity, negative = inhibition was 23.6% [at 11.4 µM].
As for `Cc1cc(C(C)(C)C)cc(C)c1CC1=NCCN1`, the AC50 result was “inactive”.
Take `CS(=O)(=O)Nc1ccc(Cc2noc(-c3ccc4[nH]cc(CCN)c4c3)n2)cc1`: the AC50 was 15.8 µM (active).
Turning to `O=C(O)/C=C(\CC(=O)O)C(=O)O`, the “activity, negative = inhibition” value is -16.7% [at 11.4 µM].
As to `c1ccc2nc(N3CCNCC3)ccc2c1`, the AC50 result is “inactive”.
`O=C(O)/C=C\c1ccc[c]([Sb](=[O])([OH])[OH])c1`: the activity, negative = inhibition is -11.2% [at 11.4 µM].
Still for that read-out and setting: to `CC(C)CN1CCCC2(CCN(C(=O)c3ccncc3)CC2)C1` belongs -18.7%; to `Cn1c(=O)c2[nH]cnc2n(C)c1=O.[CH2-][C@H](Cc1cccc2cc(C(=O)O)c(=O)oc12)OC.[Hg].[OH-]`, 27.4% [at 11.4 µM].
For `COc1ccc2c(c1)[C@]13CCCC[C@@H]1[C@H](C2)NCC3`, the “activity, negative = inhibition” value was -20.8%.
Same read-out and setting: with `CC(C)c1ccc(C(c2c(O)c3ccccc3oc2=O)c2c(O)c3ccccc3oc2=O)cc1` the figure was -40.6% [at 11.4 µM].
Still for that read-out and setting: to `O=C1NC(=S)NC(=O)C1=Cc1cccc2cc3ccccc3cc12` belongs -39.2% [at 11.4 µM]; to `CC[C@]1([C@H]2O[C@@H]([C@@H]3O[C@](O)(CO)[C@@H](C)C[C@H]3C)C[C@H]2C)CC[C@@H]([C@]2(C)CC[C@@]3(C[C@@H](O)[C@@H](C)[C@@H]([C@H](C)[C@H](OC)[C@H](C)C(=O)O)O3)O2)O1`, -5.36% [at 25.6 µM].
For `NC[C@H](CC(=O)O)c1ccc(Cl)cc1`, the concentration at half-maximal activity (AC50) is 2.51 µM (active).
For `CC(=O)O[C@H]1CC[C@@]2(C)[C@@H](CC[C@H]3[C@H]2CC(=O)[C@@]2(C)[C@@H]3C[C@H]3CC(C)=CC(=O)[C@H]32)C1`, the activity, negative = inhibition was -7.79% [at 11.4 µM].
The same measure, in the same setting: with `Nc1ccccc1O.O.O=C(O)[C@H]1[O][Sb][O][C@H]1C(=O)O` the figure was 16.1% [at 11.4 µM].
